The record followed here is PubChem BioAssay AID1981 (Southern Research Specialized Biocontainment Screening …, 2009).

Molecules are shown by their SMILES. About 480 (22%) of roughly 2,200 compounds were called active. The rule behind the calls is not given here. The list is a sample of the results. Results with a measured potency or affinity are listed apart.

The assay in a line: S. Typhimurium GFP fluorescence modified counterscreen for PhoP regulon inhibitor project dose response (AID 1981). As to conditions: 4 h; series mostly up to 150 µM.
On to `O=C(O)Cc1sc(Nc2ccc(Cl)cc2)nc1-c1cccs1`, for which the compound was called inactive.

`S=C(c1ccc2c(c1)OCO2)N1CCCC1`: the outcome was inactive.

`Cc1ccc(-c2n[nH]c(=S)n2/N=C/c2cc3c(cc2[N+](=O)[O-])OCO3)cc1`: the result was inactive.

As to `O=c1[nH]c(SCc2nc3ccccc3c(=O)n2-c2ccccc2C(F)(F)F)nc2ccccc12`, the result was inactive.

With `CCC(OC(=O)C(NC(=O)c1ccccc1)c1ccccc1)C(=O)Nc1cc(C)on1` (stereo not given), the call was inactive.

Take `S=c1[nH]nc(Cc2cccc3ccccc23)o1`: the compound was called inactive.

For `Cc1ccc(S(=O)(=O)N2C(=O)CCC2C(=O)N2CCN(C)CC2)cc1` (stereo not given), the compound was called inactive.

Consider `CN(C)c1nc(N)nc(Cn2ccnc2)n1`, for which the compound was classed as inactive.

For `CC(NCc1ccc(Cl)c(Cl)c1)C(O)c1ccccc1` (stereo not given), the result was inactive.

On to `CCCc1cc(C(=O)Cc2ccc(C(=O)OCC)o2)c(O)cc1O`, for which the call was inactive.

Turning to `COc1ccc(C(=O)Nn2c(SCC(=O)N3CCC(C)CC3)nc3ccccc3c2=O)cc1`, the call was inactive.

For the compound `O=C(COc1ncnc2sccc12)N1CCN(S(=O)(=O)c2ccc(Cl)cc2)CC1`, the compound was called inactive.

`O=S(=O)(c1ccc2c(c1)OCCO2)N1CCN(c2cccc(Cl)c2)CC1`: the compound was called inactive.

On to `COc1ccc(N(C(=O)CCl)C(C(=O)NCCc2ccccc2)c2cccs2)cc1` (stereo not given), for which the call was inactive.

Consider `S=C(Nc1ccc2snnc2c1)N1CCN(c2ccccn2)CC1`, for which the compound was called inactive.

For the compound `CCn1c2ccccc2c2nnc(SCC(=O)Nc3ccc4c(c3)OCO4)nc21`, the call was inactive.

As for `CCCn1c(SCC(=O)c2c(C)[nH]c(C)c2C(=O)OCC)nc2ccccc21`, the call was inactive.

`COc1cc(CNc2ccc(CNc3ncn[nH]3)cc2)ccc1OCc1ccccc1`: the result was inactive.

`Clc1ccc(CNc2ccc(CNc3ncn[nH]3)cc2)cc1`: the compound was classed as inactive.

As to `CC(C)(C)c1n[nH]c(=S)n(/N=C/c2cccs2)c1=O`, the result was inactive.

With `Cc1cccc(Nc2nnc(SCC(=O)NC3CCCc4ccccc43)s2)c1` (stereo not given), the result was inactive.

As to `CCCCOc1ccc(S(=O)(=O)NNC(=O)C2Cc3c(ccc4ccccc34)O2)cc1` (stereo not given), the result was inactive.

Consider `Clc1ccc(SCCCCn2ccnc2)cc1`, for which the result was inactive.

`Cc1c(NS(=O)(=O)c2ccccc2)c(=O)n(-c2ccccc2)n1C`: the compound was called inactive.

For `CN1CCN(Cc2nc3ccccc3c(=O)[nH]2)CC1`, the result was inactive.

In the case of `CC(O)CNc1cc(N)c([N+](=O)[O-])cc1[N+](=O)[O-]` (stereo not given), the result was inactive.

Take `O=P1(NC2CCCC2)COc2ccccc2OC1`: the call was inactive.

For `c1ccc(Nc2nc3ccccc3[nH]2)nc1`, the compound was classed as inactive.

Turning to `c1ccc(Nc2ccnc(Nc3ccccc3)n2)cc1`, the compound was classed as inactive.

Consider `O=C1CN(C(=O)COC(=O)CCC(=O)c2ccc3c(c2)OCCO3)c2ccccc2N1`, for which the call was inactive.

For the compound `CSC(=NS(=O)(=O)c1ccccc1)SC`, the compound was classed as inactive.

Regarding `O=C(c1ccccc1)C(CN1CCCC1)c1ccccc1` (stereo not given), the outcome was inactive.

`NC1=NC(=Nc2ccc(Cl)cc2)c2ccccc21`: the outcome was inactive.

Take `C(=Nc1ccc(Nc2ccccc2)cc1)c1ccc2ccccc2c1`: the call was inactive.

`CCOC(=O)N1CCN(c2nc(C)c3c(n2)CCCC3=O)CC1`: the outcome was inactive.

`Cc1cc(=O)oc2cc(OCC(O)CN3CCc4ccccc4C3)ccc12` (stereo not given): the compound was called inactive.

`CN1CCCC(OC(=O)c2ccc3c(c2)OCCO3)C1` (stereo not given): the outcome was inactive.

Turning to `COc1nc(N(c2ccccc2)c2ccccc2)nc(-n2ccnc2)n1`, the result was inactive.

Regarding `O=C(c1ccco1)N1CCN(c2ncnc3c2[nH]c2ccccc23)CC1`, the call was inactive.

Turning to `COCCCNc1ccnc2c(Cl)cccc12`, the result was inactive.

As to `COc1ccc(-c2cc(C(=O)Nc3ccc(S(=O)(=O)Nc4ncccn4)cc3)c3ccccc3n2)cc1`, the compound was classed as inactive.

As to `CN(CC(=O)NCc1cccc(F)c1)C(=O)c1ccco1`, the outcome was inactive.

Turning to `COC(=O)c1ccc(Sc2ccccc2NS(=O)(=O)c2ccc(C)cc2)nc1`, the compound was called inactive.

For the compound `C=CCOc1ccc(/C=N/NC(=O)CN(c2cc(Cl)ccc2OC)S(=O)(=O)c2ccc(C)c([N+](=O)[O-])c2)cc1`, the compound was called inactive.

For the compound `CN(CC(=O)Nc1ccc(C#N)cc1)Cc1ccc(Cl)cc1`, the compound was classed as inactive.

As for `O=C(CSc1ccc(Cl)cc1)Nc1ccccc1N1CCN(C(=O)c2ccc(Cl)cc2)CC1`, the compound was classed as inactive.

As to `Cc1nc(C(=O)Nc2ccc(Cl)cc2)nn1-c1ccc([N+](=O)[O-])cc1`, the call was inactive.

Turning to `OC1(c2ccc3ccccc3c2)CCN(Cc2ccccc2)C1` (stereo not given), the compound was called inactive.

In the case of `NNC(=O)c1cc2ccccc2cc1O`, the call was inactive.

Take `NC(=NCCc1c[nH]c2ccccc12)NC(=O)c1ccc(F)cc1`: the compound was called inactive.

Regarding `C=CCSc1ncnc2sc(C)c(C)c12`, the compound was classed as inactive.

Consider `Cc1cc2cc(CCNC(=O)c3cccs3)c(=O)[nH]c2cc1C`, for which the compound was classed as inactive.

As to `CCOC(=O)c1cnc2ccc(OC)cc2c1Nc1ccc2c(c1)OCCO2`, the compound was classed as inactive.

As to `COc1cccc(Cn2cnc3c(NS(=O)(=O)c4cccc(Cl)c4Cl)c(C)c(C)cc32)c1`, the call was inactive.

On to `Cc1cc(Oc2ccc(-c3nnc(-c4ccccc4)o3)cc2[N+](=O)[O-])ccc1Cl`, for which the result was inactive.

As for `O=c1[nH]c(CSc2nnc(NCCCN3CCOCC3)s2)nc2cc(Cl)ccc12`, the compound was classed as inactive.

`O=C(Nc1ccc(O)cc1)c1cc2n(n1)C(C(F)(F)F)CC(c1ccco1)N2` (stereo not given): the call was inactive.

Turning to `CCOc1cc(C2Nc3cccc4cccc(c34)N2)ccc1O`, the outcome was inactive.

Regarding `OC(COc1ccc2c(c1)CCC2)Cn1cnc2ccccc21` (stereo not given), the outcome was inactive.

As to `O=C1CC(SCc2nc3ccccc3[nH]2)C(=O)N1c1ccc(Cl)cc1` (stereo not given), the outcome was inactive.

As to `Cc1c(Cl)cccc1NC(=O)CSc1ncnc2c1cnn2CCc1ccccc1`, the compound was classed as inactive.

On to `Cc1ccc(S(=O)(=O)N2CCC(C(N)=O)CC2)c(C)c1C`, for which the call was inactive.

Take `O=C1C2=C(NC(=S)NC2c2ccc(Cl)cc2)NC(c2ccc(Cl)cc2)N1c1ccc(Cl)cc1` (stereo not given): the result was inactive.

Turning to `Cc1nc(-c2ccccc2)cc(=O)[nH]1`, the result was inactive.

As for `CC(=O)C1=C(C)Nc2ncnn2C1c1ccccc1OCc1ccccc1` (stereo not given), the compound was classed as inactive.

As for `O=C(Nc1ccc2c(c1)OCO2)c1cnn2cccnc12`, the result was inactive.

Consider `CC(O)CNCCNCc1c(OCc2ccccc2)ccc2ccccc12` (stereo not given), for which the result was inactive.

`OCCN(Cc1ccccc1)Cc1ccc(Cl)cc1`: the compound was classed as inactive.

With `N#CC1=C(N)Oc2c(O)cc3ccccc3c2C1c1ccsc1` (stereo not given), the outcome was inactive.

On to `COc1ccc(Nc2ccc3c(c2)=NC2(CCCCC2)[N+]=3[O-])cc1`, for which the compound was classed as inactive.

`COc1ccc(Nc2sc(C(=O)Nc3cccc(Cl)c3)c(N)c2C(=O)Nc2ccccc2OC)cc1`: the compound was classed as inactive.

`COc1ccc(OCCSc2nnc(-c3ccc(OC)cc3)n2N)cc1`: the call was inactive.

Regarding `O=C(CC(NS(=O)(=O)c1ccc(Cl)cc1)c1ccco1)N1CCc2ccccc21` (stereo not given), the compound was classed as inactive.

As to `Cc1cc(-c2nnc(-c3ccccc3)c(-c3ccccc3)n2)c(C)o1`, the compound was called inactive.

Turning to `CO/N=C\CC(=O)Nc1ccc(F)cc1`, the compound was classed as inactive.

For the compound `Oc1ccc(/C=N/NC(=S)Nc2cccnc2)c(O)c1`, the call was inactive.

For `Cc1ccc(NC(=S)NCc2cccnc2)cc1`, the compound was called inactive.

For the compound `COc1cccc(NC(=O)NCCCN2CCN(c3ccc(F)cc3)CC2)c1`, the call was inactive.

As for `Cc1ccc(-n2c(C)cc(-c3csc(N)n3)c2C)cc1`, the outcome was inactive.

`CCOc1ccc(C(=O)Nc2ccccc2CC)cc1[N+](=O)[O-]`: the result was inactive.

`CCOc1ccc(CSC(=N)N)cc1[N+](=O)[O-]`: the result was inactive.

With `CCOc1ccc(C(=O)NC(=S)Nc2ccc(N3CCCCC3)cc2)cc1[N+](=O)[O-]`, the result was inactive.

On to `CC(C)NC(=O)/C(=N\O)c1ccccc1`, for which the call was inactive.

On to `Cc1ccc(Oc2nnc(-c3ccccc3)c3ccccc23)cc1`, for which the outcome was inactive.

Turning to `CCn1c(SCC(=O)N2CCCCC2)nc(O)cc1=O`, the outcome was inactive.

In the case of `Cc1ccc(Nc2cc(=O)[nH]c(=O)[nH]2)c(C)c1`, the result was inactive.

For the compound `CCn1c2ccccc2c2cc(C3N=C(N)Nc4nc5ccccc5n43)ccc21` (stereo not given), the result was inactive.

Turning to `CCn1cc(C(=O)O)c(=O)c2cc(OC)ccc21`, the result was inactive.

Regarding `COc1ccc(Oc2coc3cc(OC(=O)c4cccs4)ccc3c2=O)cc1`, the outcome was inactive.

Take `CCOC(=O)c1ccc(NC(=O)Nc2cc(C)on2)cc1`: the compound was classed as inactive.

As to `COC(=O)C1C(=O)C=C(N2CCOCC2)CC1(C)C` (stereo not given), the result was inactive.

As to `O=C(CNC(=O)OCc1ccccc1)NCC(=O)N1CCCC1C(=O)OCc1ccccc1` (stereo not given), the compound was classed as inactive.

With `COc1ccc(C2=C(Nc3ccc(C)cc3)c3ccccc3C2=O)cc1`, the outcome was inactive.

As for `O=c1c(Cl)c(Cl)cnn1Cc1ccccc1Cl`, the result was inactive.

Turning to `N=c1sccn1CC(=O)Nc1ccccc1Oc1ccccc1`, the call was inactive.

Turning to `CC(=O)N1CCC(N(CCN2CCOCC2)C(=S)Nc2cccc(C)c2C)CC1`, the result was inactive.

Take `CCCNC(=O)COC(=O)CCC(=O)c1ccc(F)cc1`: the result was inactive.

For the compound `NC(=NCc1ccc2c(c1)OCO2)NC(=O)c1ccccc1`, the compound was called inactive.

Regarding `O=C(CN1CCCCC1)Nc1cccc2c1OCO2`, the compound was classed as inactive.

For `O=C(Nc1ccc2oc(-c3ccc(Cl)c(Cl)c3)nc2c1)c1ncn[nH]1`, the call was inactive.

For the compound `CCOC(=O)C1=C(C)Nc2nc3ccccc3n2C1c1cccs1` (stereo not given), the compound was called inactive.

Turning to `COc1ccc(-c2nc3ccccc3c(=O)n2-c2nccs2)cc1`, the compound was classed as inactive.

`Brc1cccc(CNc2nc3ccccc3n2CCN2CCCCC2)c1`: the call was inactive.

In the case of `CC(=O)N1C(=O)C2(C(C#N)=C(N)Oc3c2c(C)nn3-c2ccccc2)c2ccccc21` (stereo not given), the result was inactive.

As to `CCCCn1cnc2c(cnn2-c2ccc(F)cc2)c1=O`, the compound was classed as inactive.

`CC(NC(=O)C1(C)CC1(Br)Br)C(C)(C)C` (stereo not given): the result was inactive.

Turning to `Cc1ccc(C(=O)C(OC(=O)COc2ccccc2C)c2ccccc2)cc1` (stereo not given), the compound was called inactive.

Regarding `Cc1ccc(C(=O)NNc2c3ccccc3nc3ccccc23)cc1`, the compound was classed as inactive.

Turning to `O=C(NCCc1ccccc1)c1ccc2nc(-c3ccco3)c(-c3ccco3)nc2c1`, the result was inactive.

On to `C=CCOc1ccccc1CNCCCN1CCOCC1`, for which the compound was classed as inactive.

As to `O=c1[nH]c(NCc2ccco2)nnc1Cc1ccccc1Cl`, the call was inactive.

Consider `Nc1cc(N)cc(-c2nc3ccccc3[nH]2)c1`, for which the compound was classed as inactive.

As to `O=C(NNc1c2ccccc2nc2ccccc12)c1cccc(O)c1`, the result was inactive.

As to `COc1ccc(S(=O)(=O)n2nc(OC(=O)c3cccs3)cc2N)cc1`, the compound was classed as inactive.

As to `CC(=O)C1=C(C)NC(SCSc2ccccc2)=C(C#N)C1c1cccnc1` (stereo not given), the result was inactive.
